PD-1 reverse act = reversal of PD-1 mediated T-cell inhibition; primary human CD4 T cells, PD-L1 beads, CellTiter-Glo 96 h; AID 2316; 29,000 tested, under 10 active; activation, % (concentration not given with the values); call rule not given here;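 note: 0% = median vehicle wells and 100% = positive control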
Shh pathway inh = Sonic Hedgehog pathway inhibition. Shh-LIGHT2 Gli-luciferase reporter, 30 h. inhibition, % (concentration not given with the values). 22,000 tested, 2.1% active. AID 2313;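 active = mean inhibition across valid replicates above about 65%, limit read from the data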;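 note: pathway switched on by Shh-conditioned medium diluted 1 in 25 in low serum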
YB-1 expression = YB-1 expression inhibition. U2OS, qRT-PCR YB-1 vs CDIP delta delta Cp, 16 h; stronger effect = higher value; zero = DMSO, each unit about twofold. delta delta Cp (YB-1 minus CDIP) (test concentration not listed). 30,000 tested, 0.37% active. AID 434959;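 active = delta delta Cp rounded down to an integer at or above 3, about 3 SD of DMSO wells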;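 note: higher means less YB-1 transcript or more CDIP transcript relative to DMSO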
MITF inh = blocks MITF activity; 37,000 tested, 0.28% active; TRPM1 promoter luciferase, luminescence, 24 h; inhibition, % (test concentration not listed); AID 2240; in the data active = inhibition above about 85%;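 note: human melanocyte line stably carrying TRPM1 promoter luciferase reporter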
NOMO-1 viab = STK33 inhibitor candidate reducing NOMO-1 cell viability; NOMO-1 AML viability, CellTiter-Glo luminescence, 72 h; AID 2330; 37,000 tested, 7.5% active; inhibition, % (test concentration not listed); in the data active = inhibition above about 80%
The depositor's hits bear a star. Compounds with a hit are over-represented: about 7.4% of the library has one in this group of screens.

For O=C(O)Cc1ccc(NC(=O)c2cccnc2C(=O)O)cc1 the results were PD-1 reverse act 0.3, MITF inh -13.5 and NOMO-1 viab 0.0.
For COc1ccc(-c2ccc(CCC(=O)O)n2-c2ccc(Br)cc2)cc1 the results were MITF inh -3.0 and NOMO-1 viab 3.8.
For O=C(Nc1ncnc2sc3c(c12)CCCCC3)c1ccc(F)cc1 the results were PD-1 reverse act -3.2, YB-1 expression -0.186, MITF inh 0.8 and NOMO-1 viab 108.9*.
C=CCn1c(-c2cccs2)nc(-c2ccccc2)c1-c1ccccc1 was read as PD-1 reverse act -5.4, Shh pathway inh 23.7, YB-1 expression 0.374, MITF inh 26.7 and NOMO-1 viab 120.5*.
Screening C[C@@H]1CN([C@@H](C)CO)C(=O)Cc2cc(NC(=O)Nc3ccc(C(F)(F)F)cc3)ccc2O[C@@H]1CN(C)C(=O)Nc1ccccc1 returned PD-1 reverse act -2.2, Shh pathway inh 11.5, YB-1 expression -0.13, MITF inh 21.5 and NOMO-1 viab 111.5*.
Screening C[C@H](CO)N1C[C@H](C)[C@H](CN(C)Cc2ccc(C(F)(F)F)cc2)Oc2c(NC(=O)Nc3ccc4c(c3)OCO4)cccc2C1=O returned PD-1 reverse act -3.9, Shh pathway inh -24.1, YB-1 expression 0.211, MITF inh 9.0 and NOMO-1 viab inconclusive.
Screening COc1ccc(S(=O)(=O)Nc2ccc3c(c2)C(=O)N([C@@H](C)CO)C[C@@H](C)[C@@H](CN(C)Cc2ccc(Oc4ccccc4)cc2)O3)cc1 returned YB-1 expression 2.37, MITF inh 60.1 and NOMO-1 viab 113.1*.
C[N+]1(CC(O)CN2CCCC2=O)CCCCCC1 (configuration not stated) was read as PD-1 reverse act 1.9, YB-1 expression -0.38, MITF inh 5.4 and NOMO-1 viab -2.0.
`COCc1ccccc1Cn1cnc2ccccc21` gave MITF inh 53.3 and NOMO-1 viab 46.1.
COC(=O)C[C@H]1C(C)(C)[C@H](OC(C)=O)[C@]2(O)CC3=C4CC(=O)O[C@@H](c5ccoc5)[C@]4(C)CCC3[C@@]1(C)C2=O (some centres not stated) was read as PD-1 reverse act -1.0, Shh pathway inh 14.0, YB-1 expression 7.97*, MITF inh -8.9 and NOMO-1 viab 19.9.
`COc1ccc(S(=O)(=O)Nc2cccc3c2O[C@H](CN(C)Cc2ccc(C(=O)Nc4ccccc4N)cc2)[C@@H](C)CN([C@H](C)CO)C3=O)cc1` gave PD-1 reverse act 0.4, YB-1 expression 0.143, MITF inh 3.6 and NOMO-1 viab 55.2.
`C[C@H]1CN([C@@H](C)CO)C(=O)Cc2cc(NS(=O)(=O)c3ccc(F)cc3)ccc2O[C@@H]1CN(C)Cc1ccc(Cl)c(Cl)c1` gave PD-1 reverse act -1.8, Shh pathway inh 12.8, YB-1 expression 0.0492, MITF inh 16.2 and NOMO-1 viab 57.3.
`CC(=O)NCCOc1ccc(C2CCCCC2)cc1` gave PD-1 reverse act -0.3, Shh pathway inh -10.7, YB-1 expression -0.0898, MITF inh -42.1 and NOMO-1 viab 15.5.
`C[C@@H]1CN([C@@H](C)CO)C(=O)c2cc(NS(=O)(=O)c3ccc(F)cc3)ccc2O[C@@H]1CN(C)Cc1ccc(Cl)c(Cl)c1` gave PD-1 reverse act -3.3, YB-1 expression 0.176, MITF inh 64.8 and NOMO-1 viab 110.5*.
Screening O=C1C2=C(NC(=S)NC2c2ccccc2)c2ccccc21 (configuration not stated) returned PD-1 reverse act -10.9, Shh pathway inh 16.1, YB-1 expression -0.183, MITF inh 60.3 and NOMO-1 viab 114.3*.
Cc1cc2ncc(-c3ccnc(SCc4c(Cl)cccc4Cl)n3)c(C)n2n1 was read as PD-1 reverse act -0.3, Shh pathway inh -26.1, YB-1 expression -0.476, MITF inh -2.2 and NOMO-1 viab 16.3.
`COc1ccc(S(=O)(=O)N(C)C[C@@H]2Oc3c(NC(=O)c4nc5ccccc5s4)cccc3C(=O)N([C@H](C)CO)C[C@@H]2C)cc1` gave PD-1 reverse act -4.6, Shh pathway inh 18.7, YB-1 expression -0.148, MITF inh 54.4 and NOMO-1 viab 117.0*.
Screening Cc1cc(C)c(NC(=O)CN(C)S(=O)(=O)c2ccc3ccccc3c2)c(C)c1 returned PD-1 reverse act 0.9, MITF inh -3.5 and NOMO-1 viab 30.3.
Screening C[C@@H]1CN([C@H](C)CO)C(=O)Cc2cc(NC(=O)Nc3ccc(C(F)(F)F)cc3)ccc2O[C@H]1CN(C)S(=O)(=O)c1ccc(Cl)cc1 returned PD-1 reverse act -5.3, Shh pathway inh 59.6, YB-1 expression 1.64, MITF inh 67.7 and NOMO-1 viab 117.0*.
For Cn1c(O)c(C=Nc2cccc(Cl)c2)c2ccccc21 the results were PD-1 reverse act -1.9, YB-1 expression 0.0922, MITF inh 7.3 and NOMO-1 viab 35.2.
For O=C(COc1ccc(C(=O)Nc2cccc(C(F)(F)F)c2)cc1)Nc1ccccc1F the results were PD-1 reverse act 0.7, MITF inh -9.4 and NOMO-1 viab -5.8.
Screening C[C@H]1CN([C@@H](C)CO)C(=O)Cc2cc(NC(=O)Nc3cccc4ccccc34)ccc2O[C@H]1CN(C)C returned PD-1 reverse act -1.2, Shh pathway inh -3.4, YB-1 expression 0.259, MITF inh 1.4 and NOMO-1 viab -5.9.
For O=C(Cn1nnc2sc3c(c2c1=O)CCCC3)NCc1ccco1 the results were PD-1 reverse act -0.8, MITF inh 16.8 and NOMO-1 viab 40.8.
Screening Cc1ccc(S(=O)(=O)N(C)C[C@@H]2Oc3c(NC(=O)Nc4ccc(F)cc4)cccc3C(=O)N([C@@H](C)CO)C[C@@H]2C)cc1 returned PD-1 reverse act -2.8, Shh pathway inh 107.8*, YB-1 expression 0.0743, MITF inh 30.0 and NOMO-1 viab 57.4.
For Cc1noc(C)c1S(=O)(=O)Nc1ccc2c(c1)C(=O)N([C@H](C)CO)C[C@H](C)[C@H](CN(C)C(=O)Nc1ccc(C(F)(F)F)cc1)OCCCC[C@@H](C)O2 the results were PD-1 reverse act -5.5, Shh pathway inh 99.9*, YB-1 expression 0.189, MITF inh 54.3 and NOMO-1 viab inconclusive.
`C[C@H](CO)N1C[C@H](C)[C@H](CN(C)Cc2ccc(Cl)c(Cl)c2)Oc2c(NC(=O)C3CCCCC3)cccc2C1=O` gave PD-1 reverse act -2.1, Shh pathway inh 10.1, YB-1 expression -0.349, MITF inh 25.3 and NOMO-1 viab 92.2*.
For CC(=O)Nc1ccc2oc3ccccc3c2c1 the results were PD-1 reverse act 0.1, YB-1 expression 0.0981, MITF inh 0.6 and NOMO-1 viab 4.4.
For O=c1cc(-c2ccccc2)nc2nc(NCc3cccc([N+](=O)[O-])c3)[nH]n12 the results were PD-1 reverse act 2.0, MITF inh -18.6 and NOMO-1 viab 24.7.
CCc1c(C)nc(Nc2nc(C)c3ccc(OC)cc3n2)[nH]c1=O was read as MITF inh -48.5 and NOMO-1 viab 41.6.
Screening C[C@H]1CN([C@@H](C)CO)C(=O)c2cccc(NC(=O)Nc3ccc(F)cc3)c2O[C@@H]1CN(C)Cc1ccc2c(c1)OCO2 returned PD-1 reverse act -2.1, Shh pathway inh -17.3, YB-1 expression -0.107, MITF inh -15.9 and NOMO-1 viab 71.6.
For C[C@@H]1CN([C@H](C)CO)C(=O)Cc2cc(NS(=O)(=O)c3ccccc3)ccc2O[C@@H]1CN(C)Cc1ccc(-c2ccccc2)cc1 the results were PD-1 reverse act -3.5, Shh pathway inh 42.9, YB-1 expression -0.403, MITF inh 0.7 and NOMO-1 viab 104.3*.
COc1ccc(CN(C)C[C@H]2Oc3c(NC(=O)Nc4ccc(C(F)(F)F)cc4)cccc3C(=O)N([C@H](C)CO)C[C@H]2C)cc1 was read as PD-1 reverse act -5.4, Shh pathway inh 12.9, YB-1 expression 1.28, MITF inh -6.2 and NOMO-1 viab 95.3*.
`Cc1noc(C)c1S(=O)(=O)Nc1ccc2c(c1)C(=O)N([C@@H](C)CO)C[C@@H](C)[C@H](CN(C)C(=O)Nc1ccc(C(F)(F)F)cc1)O2` gave PD-1 reverse act -1.7, Shh pathway inh -23.9, YB-1 expression -0.324, MITF inh -3.3 and NOMO-1 viab 10.3.

Screening results: PubChem, Broad Institute
